According to PubChem BioAssay:
“And” between values parts separate entries of the source, which are not always exact repeats. Equal entries are not always repeated. Records with an inconclusive call do not appear. Where a structure was tested more than once in an assay, its records may differ in their call. The source made the active and inactive calls. Rule as the data show it, unless noted: active = inhibition above about 80%; inactive = the rest.

Assays:
[1] = viability loss in pontine glioma line – cell-based, SU-DIPG-XXV, MIPE5.0, CellTiter-Glo, qHTS, dose response (AID 1347065; cut-off not given, nearly all actives have AC50 up to about 26 µM;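 also: cells exposed to compound for 48 hours before ATP readout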); conditions: CellTiter-Glo ATP luminescence
[2] = target: NAD(+) hydrolase SARM1 (Homo sapiens) (UniProt Q6SZW1); assay: blocking NAD cleavage by SARM1 SAM-TIR – cell lysate, NAD-Glo luminescence (AID 1508614;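 active = compound whose remaining NAD level is above about 45 nM, limit read from the data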;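 also: higher remaining NAD means stronger inhibition of SARM1 NADase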); conditions: SAM-TIR HEK293T lysate NADase, at 1 µM, stronger effect = higher value
NAD(+) hydrolase SARM1 (Homo sapiens), sequence (Q6SZW1 whole entry, looked up): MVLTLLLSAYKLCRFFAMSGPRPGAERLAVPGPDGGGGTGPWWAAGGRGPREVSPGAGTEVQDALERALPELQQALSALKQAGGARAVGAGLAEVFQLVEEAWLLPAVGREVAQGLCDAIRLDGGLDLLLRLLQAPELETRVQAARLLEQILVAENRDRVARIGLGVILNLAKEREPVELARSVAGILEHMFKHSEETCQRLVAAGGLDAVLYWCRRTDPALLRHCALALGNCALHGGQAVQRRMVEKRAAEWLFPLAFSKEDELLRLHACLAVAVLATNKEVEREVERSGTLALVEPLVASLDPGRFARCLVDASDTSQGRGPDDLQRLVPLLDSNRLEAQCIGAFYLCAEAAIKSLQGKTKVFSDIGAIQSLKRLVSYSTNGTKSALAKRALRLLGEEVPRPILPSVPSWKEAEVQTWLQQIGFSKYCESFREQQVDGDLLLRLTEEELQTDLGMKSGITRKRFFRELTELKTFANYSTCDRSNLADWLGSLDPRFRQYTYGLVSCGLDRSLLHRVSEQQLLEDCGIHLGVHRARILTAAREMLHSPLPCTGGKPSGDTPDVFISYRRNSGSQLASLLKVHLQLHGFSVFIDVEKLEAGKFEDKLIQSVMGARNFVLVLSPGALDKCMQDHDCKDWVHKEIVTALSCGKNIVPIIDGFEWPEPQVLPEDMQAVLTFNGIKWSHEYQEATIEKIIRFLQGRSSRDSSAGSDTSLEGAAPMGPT

[3] = growth inhibition, single agent or in combination, cell-based, chromothripsis tumors, cisplatin or BGB combos (AID 1671449); conditions: LFS_MB_P medulloblastoma cells;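 also: cells exposed for 96 hours; 0% = vehicle DMSO and 100% = killing by high DMSO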
[4] = growth inhibition, single agent and combos, cell-based, chromothripsis tumors, cisplatin or BGB combos (AID 1671450); conditions: HDN33 neuroblastoma cells, stronger effect = higher value;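 also: cells exposed to compound for four days; 0% = vehicle DMSO and 100% = cell killing by high DMSO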
[5] = growth inhibition, single agents and combos, LFS_MB_1R, cell-based, cisplatin or BGB combos, synergistic combos for chromothripsis tumors (AID 1671452); conditions: LFS_MB_1R medulloblastoma cells, stronger effect = higher value;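 also: cells exposed for 96 hours before readout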
[6] = growth inhibition, single agents and combos, HTB85, cell-based, BGB or cisplatin IC20 combos, synergistic combos for chromothripsis tumors (AID 1671453); conditions: HTB85 osteosarcoma cells, drug combinations, stronger effect = higher value;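 also: cells exposed for 96 hours before readout; 0% = vehicle DMSO and 100% = high DMSO killing control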
[7] = growth inhibition, MDA-MB-436, cell-based, BGB or cisplatin combos, synergistic combos for chromothripsis tumors (AID 1671458; call rule not given here;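 also: cells exposed for 96 hours; 0% = vehicle DMSO and 100% = killing by high DMSO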); conditions: MDA-MB-436 breast carcinoma growth inhibition, drug combinations, stronger effect = higher value
[8] = BT084 cell growth, single and combined drugs, ICGC_MB145, cisplatin and BGB IC40 combos (AID 1671461); conditions: BT084 medulloblastoma cells, drug combinations, stronger effect = higher value;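 also: cells exposed to drugs for 96 hours; 0% = vehicle DMSO and 100% = high DMSO full killing control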
[9] = RCMB18 cell growth, single agent and combined, cisplatin and BGB IC40 combos (AID 1671462); conditions: RCMB18 medulloblastoma cells, stronger effect = higher value;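 also: cells exposed to compound for four days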
[10] = CRL1545 cell growth, single agent and combined, cisplatin and BGB IC20 combos (AID 1671464); conditions: CRL1545 osteosarcoma cells, stronger effect = higher value;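 also: cells exposed to compound for 96 hours before readout; 0% = vehicle DMSO and 100% = high DMSO killing control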
[11] = compounds altering viability of human ES cells (AID 493140; call rule not given here;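 also: cells exposed to compounds for four days before counting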); conditions: human embryonic stem cell survival screen; stronger effect = higher value
[12] = viability loss in pontine glioma line – cell-based, SU-DIPG-XIII, MIPE5.0, CellTiter-Glo, qHTS, dose response (AID 1347064; cut-off not given, nearly all actives have AC50 up to about 23 µM;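 also: cells exposed to compound for 48 hours before the viability read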); conditions: CellTiter-Glo ATP luminescence
[13] = growth inhibition of DIPG cells – cell-based, MIPE4.0 library, CellTiter-Glo luminescence, qHTS (AID 1347066; cut-off not given, nearly all actives have AC50 up to about 30 µM;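 also: cells exposed to compound for 48 hours before readout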); conditions: SU-DIPG-VI viability, CellTiter-Glo ATP luminescence
[14] = measured here: combination with BGB IC40, at 0.05 µM
[15] = measured here: with BGB IC20 combination, at 0.5 µM
[16] = measured here: with cisplatin IC20 combination, at 0.5 µM
[17] = measured here: combination with cisplatin, at 0.5 µM

COc1cc([C@@H]2c3cc4c(cc3[C@@H](O[C@@H]3O[C@@H]5CO[C@@H](c6cccs6)O[C@H]5[C@H](O)[C@H]3O)[C@H]3COC(=O)[C@H]23)OCO4)cc(OC)c1O
AC50 [1]: 5900 nM (active) | remaining NAD [2]: 10 nM (inactive) | inhibition ([3]; at 0.5 µM, stronger effect = higher value): -18.8% (inactive) and -25.9% (inactive) | inhibition ([3]; measured here: combination with BGB IC20, at 0.005 µM): -25.8% and -10.9% | inhibition ([3]; measured here: combination with BGB IC40, at 0.005 µM): -33.2% and -18.4% | inhibition [3, 14]: -33.7% and -25% | inhibition ([3]; measured here: combination with cisplatin, at 0.5 µM, stronger effect = higher value): -32.6% and -15.4% | inhibition ([3]; measured here: combination with cisplatin, at 5 µM, stronger effect = higher value): 28.9% and -5.22% | inhibition ([4]; BGB combo, at 5 µM): 78% and 92.3% | inhibition ([4]; at 0.5 µM): 53.6% (inactive) and 64.1% (inactive) | inhibition ([4]; cisplatin combo, at 5 µM): 82.1% and 93.8% | inhibition [4, 15]: 46.9% and 59.7% | inhibition [4, 16]: 51% and 63.1% | inhibition ([4]; single agent, at 5 µM): 88% and 95.5% | inhibition ([5]; at 0.5 µM): -4.7% (inactive) and -8.97% (inactive) | inhibition [5, 14]: 1.41% and -17.3% | inhibition [5, 17]: 10.9% and 4.47% | inhibition ([5]; measured here: combination with cisplatin, at 5 µM): 22.9% and 27.7% | inhibition ([6]; at 0.5 µM): 63.9% (inactive) and 81.2% (active) | inhibition ([6]; measured here: with BGB IC20, at 0.5 µM): 57.1% and 81.5% | inhibition ([6]; measured here: with BGB IC20, at 5 µM): 98.1% and 98.9% | inhibition ([6]; measured here: with cisplatin IC20, at 0.5 µM): 63.4% and 77.7% | inhibition ([6]; measured here: with cisplatin IC20, at 5 µM): 99.6% and 99.8% | inhibition ([6]; single agent, at 5 µM): 99.4% and 99.7% | inhibition ([7]; at 0.5 µM): 49.3% (inactive) and 53.1% (inactive) | inhibition ([7]; measured here: BGB combination, at 0.5 µM): 36% and 34.4% | inhibition ([7]; measured here: BGB combination, at 5 µM): 73.1% and 71.2% | inhibition ([7]; measured here: cisplatin combination, at 0.5 µM): 49.6% and 58.2% | inhibition ([7]; measured here: cisplatin combination, at 5 µM): 83.3% and 88.6% | inhibition ([8]; at 0.5 µM): -19.6% (inactive) and -7.59% (inactive) | inhibition ([8]; cisplatin combination, at 0.5 µM): 12.3% and 2.14% | inhibition ([8]; cisplatin combination, at 5 µM): 27.6% and 23.9% | inhibition ([8]; measured here: BGB IC40 combination 0.05 uM, at 0.05 µM): -12.5% and 39.7% | inhibition ([8]; single agent, at 5 µM): 19.5% and 27.4% | inhibition ([9]; at 0.5 µM): -23.3% (inactive) and -2.62% (inactive) | inhibition ([9]; cisplatin combo, at 5 µM): 23% and 40.9% | inhibition ([9]; measured here: BGB IC40 combination, at 0.05 µM): -29.1% and -17.5% | inhibition [9, 17]: -8.55% and 20.3% | inhibition ([9]; single agent, at 5 µM): 28.8% and 46% | inhibition ([10]; at 0.5 µM): 44.9% (inactive) and 71.7% (inactive) | inhibition [10, 15]: 41.5% and 64% | inhibition [10, 16]: 45.4% and 75.2% | inhibition ([10]; single agent, at 0.05 µM): 4.76% and 55.4% | inhibition ([10]; single agent, at 5 µM): 98% and 98.8%

C[C@H]1O[C@@H](O[C@H]2[C@@H](O)C[C@H](O[C@H]3[C@@H](O)C[C@H](O[C@H]4CC[C@@]5(C)[C@H](CC[C@@H]6[C@@H]5C[C@@H](O)[C@]5(C)[C@@H](C7=CC(=O)OC7)CC[C@]65O)C4)O[C@@H]3C)O[C@@H]2C)C[C@H](O)[C@@H]1O
survival [11]: 0.667 (inactive) | AC50 [12]: 132 nM (active) | AC50 [1]: 166 nM (active) | AC50 [13]: 95.9 nM (active) | remaining NAD [2]: 10 nM (inactive)
